Measurements reported in PubChem BioAssay AID449762 (Southern Research Specialized Biocontainment Screening …, 2010).
Where “and” joins values, the source holds several entries; their conditions need not be identical. Identical values can stand only once. About 1,900 (0.58%) of roughly 330,000 compounds were called active. Inconclusive results (about 4%) are left out. Only a sample is shown. Results with a measured potency or affinity are listed apart. Unmarked numbers belong to inactive results. Rule as the data show it: inconclusive = inhibition above about 70% without an active follow-up result; inactive = below that.

Assay: M. tuberculosis growth inhibition, HTS (AID 449762);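 also: bacterial growth assessed after seven days of incubation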
Details: M. tuberculosis H37Rv growth inhibition, 7H9 media; at 25 µM; active compounds read high
With `COc1cccc(NC(=O)CSc2ccc3nnc(-c4cccnc4)n3n2)c1` the inhibition was 6.73%. For `O=C(CN(Cc1ccc(F)cc1)C(=O)CNS(=O)(=O)c1ccc(Cl)cc1)NCC1CCCO1` (centres undefined), the inhibition was -7.08%. With `CCC(=O)N1N=C(c2cccs2)CC1c1ccc(C)cc1` (centres undefined) the inhibition was -0.72%. Work on `CCN1CCN(CC(=O)N2N=C(c3cccs3)CC2c2ccc(C)cc2)C(=O)C1=O` (centres undefined) yielded an inhibition of 12.5%. `COc1ccccc1NC(=O)CCc1nnc2ccc(N3CCC4(CC3)OCCO4)nn12` gave an inhibition of -1.86%. `CN1C(=O)CSc2ccc(NC(=O)N3CCOCC3)cc21` showed an inhibition of 8.66%. With `CCC(=O)Oc1c(S(=O)(=O)c2ccc(C)cc2)c(C)nn1C(C)(C)C` the inhibition was 11.5%. Molecule `COc1ccc(Cc2nnc(SCC(=O)Nc3ccccc3C)n(N)c2=O)cc1` has an inhibition of -1.95%. For `CCOc1ccc(Cc2nnc(SCC(=O)Nc3ccc(OC)cc3)n(N)c2=O)cc1`, the inhibition was 0.84%. In the case of `N#Cc1c(N)n[nH]c1CCCN`, the inhibition is reported as 0.78%. Molecule `O=C(O)c1cc(Cl)nc2ccccc12` has an inhibition of 2.9%. In the case of `Nc1c2ccccc2nc2ccccc12`, the inhibition is reported as -8.85% and 58.8%. For `CCCCOc1ccc(OCCNC(=O)C2CCCN2C(=O)Nc2ccccc2)cc1` (centres undefined), the inhibition was 8.66%. For `COc1cc(C(=S)N2CCOCC2)cc(OC)c1OC(=O)c1ccc(C)cc1`, the inhibition was 8.19%. `CCCc1nc2ccccc2c(C(=O)O)c1CC` gave an inhibition of 2.61%. For `COc1cc2c(cc1OC)C1(NCC2)C(=O)Nc2ccccc21` (centres undefined), the inhibition was 4.39%. For `COc1cc2c(cc1OC)C1(Nc3c-2c(C)nn3-c2ccccc2)C(=O)Nc2ccccc21` (centres undefined), the inhibition was 9.01%. `COC(=O)c1sc(-c2ccccc2)cc1NC(=O)c1cc(OC)cc(OC)c1` gave an inhibition of 6.45%. Work on `Cc1cccc(C)c1-n1c(C)nn(Cc2ccc([N+](=O)[O-])cc2)c1=O` yielded an inhibition of -15.4%. In the case of `C(=N\Nc1ccccn1)/c1ccc2c(c1)OCCO2`, the inhibition is reported as -4.47%. For `C(=N\Nc1nc2ccccc2[nH]1)/c1ccc2c(c1)OCCO2`, the inhibition was 12.1%. Work on `O=C(NN1C(=O)NC2(CCCCC2)C1=O)c1ccc(-c2ccc([N+](=O)[O-])cc2)o1` yielded an inhibition of 4.8%. Work on `CCOC(=O)C1CCCN(S(=O)(=O)c2cccc3cccnc23)C1` (centres undefined) yielded an inhibition of -4.82%. For `O=C1N(CCCN2C(=O)C3(OCCO3)c3ccccc32)c2ccccc2C12OCCO2`, the inhibition was -3.19%. Work on `O=C1N(CCCCN2C(=O)C3(OCCO3)c3ccccc32)c2ccccc2C12OCCO2` yielded an inhibition of -3.23%. In the case of `O=C1O[C@@H]([C@H](O)CO)C(O)=C1O`, the inhibition is reported as -0.84%. Molecule `Cn1c(C(=O)NCc2ccc3c(c2)OCO3)cc2sccc21` has an inhibition of 9.66%. `CN1OC(c2ccccc2)=C(CO)C1c1ccccc1` (centres undefined) gave an inhibition of -1.69%. `COc1ccc(-c2c(-c3ccc(OC)c(C)c3O)n[nH]c2C)cc1` showed an inhibition of 10.4%. `O=C(c1ccc(CSc2nc3ccncc3[nH]2)cc1)N1CCN(c2cccc(Cl)c2)CC1` showed an inhibition of 60.3%. `O=C(NCc1ccc(Cl)cc1)c1ccc(CSc2nc3ccncc3[nH]2)cc1` gave an inhibition of 5.93%. With `O=C(c1ccco1)N1CCCC(c2nc3c(nnn3Cc3cccc(Cl)c3)c(=O)[nH]2)C1` (centres undefined) the inhibition was -2.33%. `CCOC(=O)c1ccc(Nc2ccc([N+](=O)[O-])cn2)cc1` gave an inhibition of -5.22%. With `C#CCCC(=O)c1ccccc1/C=[N+](\[O-])c1ccccc1` the inhibition was -2.08%. Molecule `COc1cccc(-c2n[nH]c(=S)n2Cc2ccco2)c1` has an inhibition of 8.56%. In the case of `COCc1c(C(=O)N/N=C(/C)c2cccs2)nnn1-c1nonc1N`, the inhibition is reported as -8.26%. With `CCOc1ccc(NC(=O)CCC(=O)Nc2cc(OC)c(NC(=O)c3ccco3)cc2OC)cc1` the inhibition was 20.8%. Work on `CCN1C(=O)[C@H]2[C@@H](c3ccc(-c4ccccc4)cc3)N[C@@](C)(C(=O)OC)[C@H]2C1=O` yielded an inhibition of 1.42%. Molecule `COc1cc(CCC(C)=O)ccc1OC(=O)c1c(F)cccc1Cl` has an inhibition of 3.02%. Work on `COc1ccc(NC(=O)COc2ccc(/C=C/c3cc[n+](C)cc3)cc2OC)cc1` yielded an inhibition of -3.55%. For `COc1cc(/C=C/c2cc[n+](C)cc2)ccc1OCC(=O)Nc1ccccc1`, the inhibition was -0.02%. Molecule `CCCCCCc1nc(C(N)=O)c2[nH]c(=O)n(-c3ccc(OC)cc3OC)c2n1` has an inhibition of 7.81%. `Cc1cc(C)c(CN2CCC(n3nccc3NC(=O)C3CCOC3)CC2)cc1C` (centres undefined) showed an inhibition of -0.02%. For `OC1(c2cccc(C(F)(F)F)c2)CCN(Cc2nnnn2CCc2ccccc2)CC1`, the inhibition was 1.32%. For `Cc1ccc(N2Cc3ccccc3C2=N)cc1[N+](=O)[O-]`, the inhibition was 2.11%. Molecule `COc1cc(NS(=O)(=O)c2ccc(OC)c(C)c2C)c(OC)cc1Cl` has an inhibition of -6.31%. Work on `Cc1cccc(NC(=O)CSc2cccc3cccnc23)c1` yielded an inhibition of -1.29%. Molecule `O=C(CSc1cccc2cccnc12)Nc1cccc(S(=O)(=O)N2CCOCC2)c1` has an inhibition of -4.53%. With `COc1ccc(NC(=O)CN(C)C(=O)c2cc(C)on2)cc1` the inhibition was 2.44%. `Cc1cc(C(=O)CSc2n[nH]c(N)n2)c(C)n1-c1cccc(F)c1` showed an inhibition of -3.82%. Work on `Cc1c(Cl)cccc1NC(CC(=O)c1ccccc1)C(=O)OCC(=O)c1cccs1` (centres undefined) yielded an inhibition of -5.49%. Work on `O=C(CCC(=O)c1cccs1)OCC(=O)c1ccccc1` yielded an inhibition of 2.32%. `COC(=O)c1ccc(-n2c(C)cc(C(=O)COC(=O)C3=COCCO3)c2C)cc1` gave an inhibition of 48.5%. Work on `O=C(COC(=O)c1cccs1)c1ccc2c(c1)OCCO2` yielded an inhibition of -22.5%. Molecule `O=C(CC(Nc1ccccc1Cl)C(=O)OCC(=O)c1cccs1)c1ccccc1` (centres undefined) has an inhibition of 2.88%. Work on `O=C(OCC(=O)c1cccs1)c1ccccc1` yielded an inhibition of -1.72%. Work on `O=C(OCC(=O)c1ccc[nH]1)C1=COCCO1` yielded an inhibition of 18.8%. `COCCCn1c(SCC(=O)N2CCOCC2)nc2cc(Cl)ccc2c1=O` showed an inhibition of -3.72%. Molecule `CCOC(=O)CNC(=S)N(Cc1ccccc1)Cc1cccs1` has an inhibition of 2.83%.
